Screening data from PubChem BioAssay.
Pf apPOL block: Pf-apPOL DNA polymerase inhibition. Recombinant Pf-apPOL, molecular beacon fluorescence, 1.5 h. inhibition, % at 10 µM. hit rate 0.25% among 210,000
mHTT-CaM PPI inh: disrupts binding of mutant huntingtin to calmodulin; P42858; inhibition, % at 15 µM; hit rate 3.6% among 190,000; AlphaScreen His-mHTT/GST-CaM binding, luminescence
Target sequence (P42858 whole entry, looked up, change not shown): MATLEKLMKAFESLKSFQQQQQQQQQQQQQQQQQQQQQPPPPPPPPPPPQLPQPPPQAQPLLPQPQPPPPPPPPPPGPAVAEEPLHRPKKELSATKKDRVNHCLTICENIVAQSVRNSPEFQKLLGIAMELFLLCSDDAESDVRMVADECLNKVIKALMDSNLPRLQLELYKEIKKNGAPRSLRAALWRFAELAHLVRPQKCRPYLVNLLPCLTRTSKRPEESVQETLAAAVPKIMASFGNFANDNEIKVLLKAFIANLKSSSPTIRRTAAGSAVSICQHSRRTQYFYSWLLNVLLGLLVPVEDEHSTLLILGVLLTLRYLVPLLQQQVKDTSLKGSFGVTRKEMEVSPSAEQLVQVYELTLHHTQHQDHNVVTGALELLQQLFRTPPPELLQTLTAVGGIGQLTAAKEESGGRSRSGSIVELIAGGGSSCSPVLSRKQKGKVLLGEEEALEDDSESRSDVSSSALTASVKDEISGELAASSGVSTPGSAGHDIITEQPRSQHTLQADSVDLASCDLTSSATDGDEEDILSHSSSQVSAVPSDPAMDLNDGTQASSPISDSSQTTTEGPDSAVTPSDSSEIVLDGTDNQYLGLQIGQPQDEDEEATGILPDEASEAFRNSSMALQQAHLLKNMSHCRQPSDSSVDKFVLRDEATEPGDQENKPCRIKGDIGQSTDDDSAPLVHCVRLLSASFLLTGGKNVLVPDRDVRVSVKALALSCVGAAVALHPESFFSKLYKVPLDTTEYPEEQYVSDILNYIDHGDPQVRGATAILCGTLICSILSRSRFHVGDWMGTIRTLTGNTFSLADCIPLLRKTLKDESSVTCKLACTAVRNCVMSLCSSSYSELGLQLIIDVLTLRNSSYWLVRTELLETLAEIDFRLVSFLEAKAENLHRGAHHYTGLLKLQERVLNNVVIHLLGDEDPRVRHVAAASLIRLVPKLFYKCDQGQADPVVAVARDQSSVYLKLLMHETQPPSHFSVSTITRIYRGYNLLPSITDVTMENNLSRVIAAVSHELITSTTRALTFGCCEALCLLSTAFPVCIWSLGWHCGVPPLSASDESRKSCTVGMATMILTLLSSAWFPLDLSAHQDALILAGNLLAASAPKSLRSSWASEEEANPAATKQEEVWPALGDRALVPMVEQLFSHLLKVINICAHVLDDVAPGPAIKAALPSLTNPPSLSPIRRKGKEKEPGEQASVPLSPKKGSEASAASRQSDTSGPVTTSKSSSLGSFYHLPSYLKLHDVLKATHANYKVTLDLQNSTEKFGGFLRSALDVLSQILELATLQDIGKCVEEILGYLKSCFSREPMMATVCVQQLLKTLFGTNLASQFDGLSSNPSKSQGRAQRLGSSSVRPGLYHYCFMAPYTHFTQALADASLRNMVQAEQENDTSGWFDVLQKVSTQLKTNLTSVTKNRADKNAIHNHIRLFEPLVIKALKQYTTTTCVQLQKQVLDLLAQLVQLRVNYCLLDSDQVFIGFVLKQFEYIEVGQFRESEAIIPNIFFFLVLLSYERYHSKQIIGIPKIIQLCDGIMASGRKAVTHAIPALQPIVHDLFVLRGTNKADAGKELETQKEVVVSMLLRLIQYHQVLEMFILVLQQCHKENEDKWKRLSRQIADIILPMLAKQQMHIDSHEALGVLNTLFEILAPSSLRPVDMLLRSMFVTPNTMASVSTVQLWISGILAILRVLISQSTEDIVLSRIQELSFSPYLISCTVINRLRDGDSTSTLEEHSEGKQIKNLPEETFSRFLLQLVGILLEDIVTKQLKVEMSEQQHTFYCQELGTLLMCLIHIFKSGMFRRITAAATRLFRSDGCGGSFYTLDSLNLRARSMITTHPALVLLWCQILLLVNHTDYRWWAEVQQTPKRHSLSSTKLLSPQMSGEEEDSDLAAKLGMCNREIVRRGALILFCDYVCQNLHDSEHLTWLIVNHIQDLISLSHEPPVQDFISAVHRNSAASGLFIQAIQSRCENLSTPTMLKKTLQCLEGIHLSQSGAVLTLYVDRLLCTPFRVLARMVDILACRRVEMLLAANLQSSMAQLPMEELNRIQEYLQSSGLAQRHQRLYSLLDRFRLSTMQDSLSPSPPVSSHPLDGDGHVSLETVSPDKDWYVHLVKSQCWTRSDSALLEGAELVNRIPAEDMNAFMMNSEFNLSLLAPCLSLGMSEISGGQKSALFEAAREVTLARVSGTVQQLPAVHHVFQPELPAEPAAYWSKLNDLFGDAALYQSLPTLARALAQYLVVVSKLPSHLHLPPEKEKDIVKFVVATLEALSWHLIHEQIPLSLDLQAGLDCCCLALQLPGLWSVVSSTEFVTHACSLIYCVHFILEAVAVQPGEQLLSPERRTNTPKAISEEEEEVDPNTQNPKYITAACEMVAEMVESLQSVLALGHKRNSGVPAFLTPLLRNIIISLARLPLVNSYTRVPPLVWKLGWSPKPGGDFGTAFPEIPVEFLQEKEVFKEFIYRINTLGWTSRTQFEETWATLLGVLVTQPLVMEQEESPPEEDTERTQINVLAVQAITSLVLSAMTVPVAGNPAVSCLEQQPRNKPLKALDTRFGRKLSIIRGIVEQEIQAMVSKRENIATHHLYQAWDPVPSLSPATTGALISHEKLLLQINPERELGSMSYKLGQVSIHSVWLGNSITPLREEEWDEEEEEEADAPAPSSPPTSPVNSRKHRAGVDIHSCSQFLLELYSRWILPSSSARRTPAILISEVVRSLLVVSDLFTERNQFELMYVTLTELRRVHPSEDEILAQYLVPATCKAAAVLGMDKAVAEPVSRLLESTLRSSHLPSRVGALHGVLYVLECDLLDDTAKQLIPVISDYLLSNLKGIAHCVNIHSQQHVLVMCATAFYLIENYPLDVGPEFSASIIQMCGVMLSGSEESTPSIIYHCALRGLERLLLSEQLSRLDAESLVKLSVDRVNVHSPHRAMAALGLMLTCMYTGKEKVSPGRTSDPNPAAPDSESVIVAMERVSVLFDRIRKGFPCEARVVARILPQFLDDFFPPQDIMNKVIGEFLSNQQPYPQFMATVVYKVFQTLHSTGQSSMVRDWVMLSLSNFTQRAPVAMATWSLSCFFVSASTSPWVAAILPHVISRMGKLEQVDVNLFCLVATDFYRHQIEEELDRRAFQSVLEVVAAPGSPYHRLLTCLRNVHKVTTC
Of the large screens only hits and unclear results are named; the others gave an inactive call; ! = not confirmed by another sample. Shown are actives, neighbours in structure and some others; about 3.5% of the full set was active somewhere. Cut-off read from the data, not from the text of the source: active = inhibition above about 50%; inactive = the rest.

COc1ccccc1NCC(O)Cn1ccc2ccccc21 (stereo not given)	none
COc1cccc(C(=O)NCCCN2CCOC(c3ccccc3)C2)c1OC (stereo not given)	none
COc1ccc(NS(=O)(=O)c2cccc(C(=O)Nc3cccc(C(=O)O)c3)c2)cc1	none
CSc1ccc(CCNC(=O)CCCN2C(=O)CCn3nc(C)cc32)cc1	none
N#CC1=C(N)Oc2n[nH]c(-c3ccccn3)c2C1c1cccc(F)c1 (stereo not given)	none
CCC(CO)NCC(O)Cn1c2ccccc2c2ccccc21 (stereo not given)	none
COc1cccc(C(=O)NC(c2ccc(OC)c(OC)c2)c2cc(Cl)c3cccnc3c2O)c1 (stereo not given)	mHTT-CaM PPI inh 52
CCCCC1C(=O)N(c2ccccc2)N(c2ccccc2)C1=O	none (no result: mHTT-CaM PPI inh)
CCCCn1c(=N)n(CCOc2ccccc2Cl)c2ccccc21	none
O=C(CN(c1cc(C(F)(F)F)ccc1Cl)S(=O)(=O)c1ccccc1)NCc1ccco1	none
CCCN1CCN(c2ncc3c(n2)CCN(Cc2cccc(Br)c2)C3)CC1	none
COCCCNC(=O)c1cc2c(=O)n3ccccc3nc2n(CCOC)c1=N	none
COC(=O)C(C)NC(=O)N1CCC2(CC1)Nc1cc(F)ccc1-n1cccc12 (stereo not given)	none
Cc1c(Cl)cccc1NC(=O)NCC1CCN(Cc2ccccc2F)CC1	none
CC1(C)CCN2CCC(C)(C)c3c(O)ccc1c32	mHTT-CaM PPI inh 71
CNC(=O)CC1CCN(c2ccnc(NC)n2)CC1	Pf apPOL block 93
COc1ccc(OC)c(NC(=O)c2cccnc2)c1	none
CCc1ccc(C2(O)CC(C(F)(F)F)=NN2C(=O)c2ccc([N+](=O)[O-])cc2)cc1 (stereo not given)	mHTT-CaM PPI inh 81.0
OC(COc1ccc(C23CC4CC(CC(C4)C2)C3)cc1)C[N+]1(Cc2ccccc2)CCOCC1 (stereo not given)	mHTT-CaM PPI inh 100.3
c1ccc(N/N=C2/C/C(=N\Nc3ccccc3)c3ccccc32)cc1	mHTT-CaM PPI inh 91 (no result: Pf apPOL block)
COc1ccc(NC(=O)CN(C)S(=O)(=O)c2ccc3[nH]c4c(c3c2)CCCC4)cc1	mHTT-CaM PPI inh 56
N#Cc1ccc(NC(=O)c2cc3ccccc3oc2=O)cc1	none
O=C1OC(c2ccccc2)=N/C1=C/c1ccc(-c2ccc(Cl)c(C(=O)O)c2)o1	none
COc1ccccc1-c1nc(C2CCN(C(=O)c3cccc(F)c3)CC2)no1	none
CCCn1cc2c3c(cccc31)CN(C(=O)Nc1cccc(OC)c1)CC2	none
O=[N+]([O-])c1ccc(CN2CCSCC2)o1	none
CC(=O)N1CCc2cc(N=Cc3cccc([N+](=O)[O-])c3O)ccc21	none
CCS(=O)(=O)N1CCCc2cc(NC(=O)c3ccccn3)ccc21	none
O=C(NCCCN1CCOCC1)c1cc2n(n1)CCCN(Cc1ccc(Cl)cc1)C2=O	none
Cc1ccc(C2=NC(C)(C)NC(c3ccccc3O)C2)cc1 (stereo not given)	mHTT-CaM PPI inh 100
COc1ccccc1NC(=O)CN1C(=O)C2C3c4ccccc4C(c4ccccc43)C2C1=O (stereo not given)	none
COc1ccc(OC)c(NC(=O)C2=C(C)NC(=O)NC2c2ccc(Cl)cc2Cl)c1 (stereo not given)	none
O=C(NCCOc1cccc2cccnc12)c1ccc(Cl)cc1Cl	none
COc1cc(C(CCN2CCOCC2)c2c(OC)cc(OC)c3c2OC(=O)CC3c2ccc(N(C)C)cc2)cc(OC)c1OC (stereo not given)	mHTT-CaM PPI inh 73.9
Cc1ccc(NC(=O)N2CCCC(CCC(=O)NCc3ccccc3)C2)cc1 (stereo not given)	none
Cc1ccnc(Nc2nc(CC(=O)NCCc3cccs3)cs2)c1	none
COc1ccc(-c2cn3ccn(-c4ccc(C(C)C)cc4)c(=O)c3n2)cc1	none
Cc1ccnc(NC(=O)c2noc3c2CCCC3)c1	none
Oc1ccc(O)c(C2=NN3C(C2)c2ccccc2OC3c2cccs2)c1 (stereo not given)	mHTT-CaM PPI inh 67
COc1nonc1OCCCNc1cc(Cl)ccc1[N+](=O)[O-]	none
CCc1onc(C)c1C1CCCN1C(=O)c1ccccc1OC (stereo not given)	none
O=C(Nc1ccc2c(c1)OCCO2)C1CCCN(c2nnc3c(Cl)cccn23)C1 (stereo not given)	none
COC(=O)c1ccc(-c2csc(NC(=O)c3ccc(Cl)s3)n2)cc1	none
CCc1ccc(CNC(=O)C(=O)Nc2ccccc2F)cc1	Pf apPOL block 70
Cc1csc(SCc2cc(=O)c(OC(=O)COc3ccc(Cl)cc3)co2)n1	none
CCc1cccc(C)c1-n1nnnc1C(C)(C)Nc1ccccc1	none
c1ccc(-c2nc(-c3ccc4c(c3)sc3ccccc34)c(-c3ccccc3)[nH]2)cc1	mHTT-CaM PPI inh 55 (no result: Pf apPOL block)
O=[N+]([O-])c1ccc(N2CCCC2)cc1Sc1cccc2cccnc12	mHTT-CaM PPI inh 101.0
O=C(Nc1ccccc1)N1CCC(n2c(-c3ccco3)nc3cccnc32)C1 (stereo not given)	none
Cn1nc(C(=O)NCc2ccc(F)cc2)c2c1CCN(C(=O)c1ccccc1Cl)C2	mHTT-CaM PPI inh 55
Cc1ccc(C2=NC(=O)/C(=C/c3sccc3C)S2)cc1	mHTT-CaM PPI inh 53
CCOc1ccc(/C=c2\sc3nc(-c4ccc(Cl)cc4)nn3c2=O)cc1OC	none
Cc1nc(-c2ccccc2)sc1C(=O)N1CCC(CC(=O)NC(C)c2ccccc2)CC1 (stereo not given)	none
O=C(NCc1cccc(Cl)c1)c1cc(N2CCSCC2)nc2ccccc12	none
CCN1CCn2cc(S(=O)(=O)NCc3cccc(F)c3)cc2C1=O	none
O=C1OC(N2CCN(CCO)CC2)c2ccccc21 (stereo not given)	none
O=C(CN1CCC2(CC1)N=C(c1cccc(Cl)c1)C(=O)N2)Nc1ccc(Cl)cc1	mHTT-CaM PPI inh 88.3
COc1cc(CNc2ccccc2C)cc2c1OCO2	none
O=C(Nc1c(Cl)c(Cl)c(O)c(Cl)c1Cl)c1ccccc1	mHTT-CaM PPI inh 85
CCCS(=O)(=O)C(C#N)=NNc1cc(C(F)(F)F)cc(C(F)(F)F)c1	none (no result: mHTT-CaM PPI inh)
CCCCn1c(=N)n(CC(=O)c2cccs2)c2ccccc21	none
CC(=O)N1CC(C(=O)NCc2ccccn2)CCC1c1ccc(F)c(C)c1 (stereo not given)	mHTT-CaM PPI inh 80
OCc1nc2ccccc2n1Cc1ccccc1	none
COc1ccc(C=CC(=O)Oc2cc(C)[nH]c(=O)c2[N+](=O)[O-])cc1OC	mHTT-CaM PPI inh 91
COc1ccc2c(c1)C(c1ccc3c(c1)OCO3)CC(=O)O2 (stereo not given)	none
COc1ccc(C2Nc3c(C)ccc(Cl)c3C3C=CCC32)cc1[N+](=O)[O-] (stereo not given)	none
O=C1c2ccccc2C(=O)c2c1oc1c3c(ccc21)OCN(C1CCS(=O)(=O)C1)C3 (stereo not given)	Pf apPOL block 69.0!, mHTT-CaM PPI inh 90.7
O=C(Nc1cccc(-c2ccc3nnc(-c4cccnc4)n3n2)c1)c1ccc(F)cc1F	mHTT-CaM PPI inh 79.5
CN(C)c1ccc(C(O)(c2ccc(N(C)C)cc2)c2ccc(N(C)C)cc2)cc1	mHTT-CaM PPI inh 100.3
O=C(COc1ccccn1)c1ccc(Br)cc1	none
CC(=O)Nc1nc(SCc2ccc(Br)cc2)n[nH]1	none
Cc1ccc(C(=O)N2CCCC(COc3ccc(C(=O)N4CCCCC4)cc3)C2)s1 (stereo not given)	none
O=C(NC1CCN(c2nnc3ccc(Cl)cn23)CC1)c1ccncc1	none
